Results on 97 molecules are retold here after PubChem BioAssay AID1486 (The Scripps Research Institute Molecular Screening Center, 2009).

The campaign covered roughly 220,000 compounds. About 2,400 (1.1%) were called active. This is one part of a sample in which actives are shown more often than they occur. A number with no mark means an inactive call.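 How the source made its calls: active means inhibition above a per-campaign cutoff, the mean inhibition of all tested compounds plus 3 SD (cut at about 27% in these data); inactive means the rest.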

What is called inhibition is the drop in the measured response relative to a control, in per cent.

The test in a line: growth loss in parental Ba/F3 cells – cell-based, murine pro-B, CellTiter-Glo luminescence, counter-screen for JAK2V617F inhibitor project (AID 1486).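 Further: 0% = DMSO wells and 100% = JAK Inhibitor I control wells.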 Conditions: Ba/F3 parental viability, CellTiter-Glo ATP luminescence; at 5.6 µM; hits give high values.
Take `CCCCNS(=O)(=O)c1ccc(S(=O)(=O)n2cnc3ccccc32)cc1`: the inhibition was 1.68%.

With `COc1ccccc1C1C(C#N)=C(N)Oc2c1c(-c1ccccc1)nn2-c1ccccc1` (configuration not stated), the inhibition was 4.31%.

Regarding `CCCN(CCC)CC(O)COc1ccccc1C(=O)Nc1ccccc1` (configuration not stated), the inhibition was 1.95%.

As for `CCOCCCn1c(NN)nc2ccccc2c1=O`, the inhibition was 1.96%.

For the molecule `COC(=O)COc1cccc2c(=O)n(CC(=O)NCCc3ccc(OC)c(OC)c3)ccc12`, the inhibition is -0.48%.

Consider `CSc1nc(N(C)NC(=O)c2cccc(C)c2)c2ccccc2n1`, for which the inhibition is 90.9% (active).

`CCn1c2ccccc2c2cc(NC(=O)Nc3ccc([N+](=O)[O-])cc3C)ccc21`: the inhibition was -1.24%.

Consider `CSc1ccc(C#N)cc1NC(=O)c1ccc(Cl)cc1`, for which the inhibition is 1.1%.

With `COc1cc(Cl)c(C)cc1NC(=O)[C@@H]1CCCN1C(=O)c1cccs1`, the inhibition was 6.13%.

On to `O=C(CN1CCCCC1)Nc1ccccc1Cl`, for which the inhibition is 5.49%.

As to `CN(C)c1cc[n+](Cc2ccccc2)cc1`, the inhibition was 66.3% (active).

On to `COCc1cc(=O)oc2cc(NS(=O)(=O)c3ccc(C)cc3)ccc12`, for which the inhibition was -1.36%.

As for `O=C(O)c1cccc(NC(=S)N/N=C/c2c[nH]c3ccccc23)c1`, the inhibition was 7.89%.

With `Cc1c(NC(=O)CSc2nnnn2-c2ccc(C(=O)O)cc2)c(=O)n(-c2ccccc2)n1C`, the inhibition was 9.83%.

With `CC1=CC(C)(C)NC(=S)N1NC(=O)c1ccccc1Cl`, the inhibition was -3.65%.

`O=C(Nc1ccc(CSc2ccccc2)cc1)c1ccc(CN2CCOCC2)cc1`: the inhibition was 6.68%.

Consider `CC1CCN(Cc2nc(-c3ccc(Cl)cc3)no2)CC1`, for which the inhibition is 36% (active).

For `CC1(C)CC(=O)C(C=NCCC2=CCCCC2)=C(O)C1`, the inhibition was 6.01%.

In the case of `CCCCCCCC(=O)OC(CN1CCCCCC1)CN1CCCC1=O` (configuration not stated), the inhibition was 2.21%.

As for `Clc1ccc(C[n+]2cc(-c3ccc(Cl)cc3)n3c2CCC3)cc1`, the inhibition is 58.9% (active).

`CCn1c2ccccc2c2cc(NC(=O)CNC)ccc21`: the inhibition was 3.93%.

Consider `O=C(CSc1nnc(-c2cccs2)n1-c1ccccc1)NCc1ccco1`, for which the inhibition was 1.12%.

For the molecule `Cc1ccc(S(=O)(=O)N2CCCC2C(=O)OCc2nc3sc(C)c(C)c3c(=O)[nH]2)cc1` (configuration not stated), the inhibition was 3.55%.

`Fc1ccc(NC(=S)N2CCc3[nH]c4ccccc4c3C2)cc1`: the inhibition is 35% (active).

For the molecule `COc1ccc(-n2nnnc2-c2nc3ccccc3s2)cc1`, the inhibition is 2.01%.

Consider `CCN(CC)C(=O)CSC(Nc1cccc(F)c1)=C(C#N)C#N`, for which the inhibition is -0.34%.

Turning to `COC(=O)C(NC(=O)c1ccc(OC)cc1)(Nc1ncc(S(=O)(=O)c2ccc([N+](=O)[O-])cc2)s1)C(F)(F)F` (configuration not stated), the inhibition is -1.49%.

For the molecule `COc1ccc2c(c1OC)C(=O)OC2Nc1nc(-c2ccccc2)cs1` (configuration not stated), the inhibition is 40.2% (active).

On to `O=C(/C=C/Sc1ncn[nH]1)c1ccc(Cl)cc1`, for which the inhibition is 59.2% (active).

With `CC1CCCN(S(=O)(=O)c2ccc(C(=O)Nc3nnc(-c4ccncc4)o3)cc2)C1` (configuration not stated), the inhibition is 6.63%.

Regarding `O=C(O)c1ccn(COc2ccc(Br)cc2)n1`, the inhibition was 6.73%.

Consider `COCCOC(=O)C1=C(C)NC(=O)CC1c1cc2c(cc1Br)OCO2` (configuration not stated), for which the inhibition is 3.68%.

Regarding `CCOC(=O)c1ccc(NNC(C)=O)c([N+](=O)[O-])c1`, the inhibition is -0.42%.

Consider `CCOc1ccc(Br)cc1CSC(=N)N`, for which the inhibition is 6.11%.

With `CC1(C)CC(CNCCC(c2ccc(F)cc2)c2ccco2)CCO1` (configuration not stated), the inhibition is 4.73%.

Regarding `Cc1ccc(-n2c(C)cc(/C=N/Nc3ccc([N+](=O)[O-])cn3)c2C)c(C)c1`, the inhibition was 50.2% (active).

For `Cc1ccc(CN(C)CC(=O)Nc2cccc([N+](=O)[O-])c2)o1`, the inhibition is 1.42%.

Regarding `CCN1/C(=C/c2ccc3ccc(C)cc3[n+]2CC)Sc2ccccc21`, the inhibition is 87.6% (active).

For the molecule `S=c1[nH]nc(-c2ccccc2)n1/N=C/c1c[nH]c2ccccc12`, the inhibition is 0.81%.

For `CC1=C/C(=N\OS(=O)(=O)c2ccccc2)C=CC1=O`, the inhibition was 32.1% (active).

Take `Cc1cc(C)cc(OCC(=O)NNC(=O)CCN2C(=O)c3ccccc3C2=O)c1`: the inhibition was 5.47%.

With `COC(=O)[C@H](Cc1ccccc1)NC(=O)[C@@H]1C[C@H]1[C@@H](NC(=O)OCc1ccccc1)c1ccccc1`, the inhibition was 1.6%.

Take `COc1ccc(Cn2c(=O)cc(C)[nH]c2=S)cc1`: the inhibition was 9.89%.

Regarding `CCc1ccc(NC(=O)N2CCN(c3ccccc3)CC2)cc1`, the inhibition is 1.4%.

For `Cc1cc(Nc2ccc(Cl)cc2)nc(N2CCOCC2)n1`, the inhibition is -1.08%.

On to `O=C(CSc1ccc(C(F)(F)F)cc1[N+](=O)[O-])NCCOc1ccccc1`, for which the inhibition is 3.21%.

Turning to `CCCC1=Nc2cc(C(=O)NCc3ccco3)ccc2Sc2ccccc21`, the inhibition was 80.2% (active).

Turning to `CC(C)Nc1nnc(SCC(=O)/C=C2\N(C)c3ccccc3C2(C)C)s1`, the inhibition was 0.74%.

As to `Cc1ccc(-c2cc(=O)c3ccc(F)cc3[nH]2)cc1`, the inhibition was 0.37%.

For the molecule `CCCCN(C)c1ccc([N+](=O)[O-])cc1`, the inhibition was 8.6%.

Take `CC(=O)c1ccc(Oc2cc(C)nc(-n3nc(C)cc3C)n2)cc1`: the inhibition is 73.9% (active).

As for `N#CC1=C(N)Oc2[nH]c(=S)[nH]c(=O)c2C12C(=O)Nc1ccccc12` (configuration not stated), the inhibition is 1.28%.

As for `Cc1cccc(NC(=O)c2sc(-c3ccccc3)nc2-c2ccc([N+](=O)[O-])cc2)c1`, the inhibition was 2.68%.

`COC(=O)c1ccc(NC(=S)Nc2cccc(C)n2)cc1`: the inhibition was -3.59%.

Regarding `Nc1nonc1-n1nnc(C(=O)N/N=C/c2cc(Br)ccc2O)c1CSC1=NCCS1`, the inhibition is 4.7%.

As to `Cc1c(CCO)c(=O)n(-c2ccccc2)n1S(=O)(=O)c1ccc(F)cc1`, the inhibition is 41% (active).

On to `CC(NC(=S)Nc1ccccc1)C(c1cccs1)N1CCOCC1` (configuration not stated), for which the inhibition is -4.02%.

As for `C=CCNC(=S)N1CCc2[nH]c3ccccc3c2C1`, the inhibition was 0.22%.

As to `Brc1ccc2ncnc(NCc3cccnc3)c2c1`, the inhibition is -4.51%.

Turning to `CC(=O)c1sc(NC(=O)c2cccc3ccccc23)nc1C`, the inhibition is 4.12%.

For `CCN(CC)S(=O)(=O)c1ccc(OC(C)C)c(N)c1`, the inhibition was 5.49%.

Regarding `CCOC(=O)c1c(-c2ccc(C)cc2)csc1/N=C(\C)C1=C(O)c2ccccc2C1=O`, the inhibition is -0.41%.

For the molecule `Cc1ccc(NC(=O)OCc2cncs2)cc1`, the inhibition was 8.02%.

As to `O=C(C1CCCO1)N1CCN(C(=S)Nc2cccc(Cl)c2)CC1` (configuration not stated), the inhibition is 9.12%.

As for `Cc1cc(C)c2nc(SCC(=O)N(C)C3CCS(=O)(=O)C3)cc(C)c2c1` (configuration not stated), the inhibition is 2.01%.

In the case of `CCc1cccc(CC)c1NC(=S)NCc1ccc2[nH]c(C)cc2c1`, the inhibition is 8.67%.

`CCN1CCN(CCNC(=O)c2ccc(/C=C3/Sc4ccccc4N(Cc4cccc(C)c4)C3=O)cc2)CC1`: the inhibition was 13.1%.

As for `Cc1cc(NC(=O)Nc2ccc(Cl)cc2)n(-c2ccccc2)n1`, the inhibition was 0.47%.

As for `Cc1ccc(NC(=O)c2oc3ccccc3c2C)c([N+](=O)[O-])c1`, the inhibition is 2.45%.

Consider `CC(C)C(C)(C#N)NC(=O)CSc1nncn1-c1ccccc1` (configuration not stated), for which the inhibition is 6.72%.

`O=C(CSc1nc2cc3c(cc2c(=O)n1CCC1=CCCCC1)OCO3)NCc1ccco1`: the inhibition was 33.2% (active).

`CSC1=NCCN1C(=O)Cc1cccc2ccccc12`: the inhibition was 2.66%.

`CCn1c(SCC(=O)Nc2sc(C)c(C)c2C#N)nnc1C1CC1`: the inhibition is -1.4%.

With `CCOC(=O)C1CCN(c2ncnc3c2oc2ccc(Br)cc23)CC1`, the inhibition was 6.89%.

Turning to `COc1cc2c(cc1/C=C1/NC(=O)N(c3ccccc3)C1=O)OCO2`, the inhibition is 10.5%.

As to `CSCCNCc1cn(-c2ccc(F)cc2F)nc1-c1ccccc1C`, the inhibition is 5.07%.

On to `C=CCNC(=S)NNC(=O)c1cc(Cl)ccc1OC`, for which the inhibition was 2.83%.

Consider `CC(C)(C)c1ccc(Oc2ccc(N)cc2)cc1`, for which the inhibition is 36.8% (active).

In the case of `CCN(CC)CCCN=Cc1c(O)n(-c2ccc(C)cc2)c(=O)c2ccccc12`, the inhibition was 1.41%.

`COc1ccc(CC(NC(C)=O)C(=O)NC2CCN(C(=O)C3CC3)CC2)cc1OC` (configuration not stated): the inhibition was -2.26%.

As to `CCOc1ccc(OCc2cccc(C(=O)N(CC)CC)c2)cc1`, the inhibition was 1.21%.

As for `COc1ccc(C2=NOC(C(=O)NCc3ccco3)C2)cc1OC` (configuration not stated), the inhibition is 64.1% (active).

Regarding `CC(=O)N/C(=C/c1ccc(OC(F)F)cc1)C(=O)O`, the inhibition was 6.54%.

Consider `COc1ccc(Nc2cc(=O)n(-c3ccccc3)c3c2c(=O)n(C)c(=O)n3C)cc1`, for which the inhibition is 4.99%.

Consider `COc1ccc(C(=O)Nc2nc(-c3ccc(OC)cc3)c(-c3ccc([N+](=O)[O-])cc3)s2)cc1`, for which the inhibition is 61.3% (active).

Consider `COc1ccc(CS(=O)/C(Cl)=C(/Cl)C(=O)Nc2ccc(OC)nc2)cc1` (configuration not stated), for which the inhibition is 104% (active).

Consider `CC(=O)NCc1ccc(S(=O)(=O)NC2CCN(Cc3ccccc3)CC2)cc1`, for which the inhibition is -3.37%.

In the case of `COc1ccc(NS(=O)(=O)c2ccc(NC(C)=O)cc2)cc1OC`, the inhibition is 36.4% (active).

Take `CCOc1cccc(-c2nnc3sc(COc4ccc(OC)cc4)nn23)c1`: the inhibition was 3.78%.

On to `O=c1c2ccccc2nc2n1C(CSc1ccc(F)cc1)CN2` (configuration not stated), for which the inhibition is 3.79%.

Take `O=C(Nc1ccccc1Cl)c1ccc2nsnc2c1`: the inhibition is 9.68%.

In the case of `Cc1ccc(/C=C/C(=O)O)cc1S(=O)(=O)N1CCC(Cc2ccccc2)CC1`, the inhibition is -3.54%.

Turning to `Nc1nc(Sc2ncccc2[N+](=O)[O-])n[nH]1`, the inhibition is -0.31%.

`Cc1ccc(CNC(=O)CCNC(=O)Cn2ccc3ccccc3c2=O)cc1`: the inhibition was 8.67%.

For `Cc1ccc(S(=O)(=O)Nc2ccc3ncccc3c2)cc1`, the inhibition is 37.5% (active).

Consider `Cc1cc(C)c2nc(-c3cccnc3)cc(C(=O)Nc3ccc(S(=O)(=O)Nc4onc(C)c4C)cc3)c2c1`, for which the inhibition is 8.53%.

Consider `Cc1csc(NC(=O)c2ccc(-c3ccc(Cl)cc3Cl)o2)n1`, for which the inhibition is 5.38%.
